Assay outcomes: PubChem, National Center for Advancing Translational Sciences (NCATS)
The list is not random: actives were taken first. Their share in the collection is about 1.8%.
p53ts 32C tox – kills p53ts cells at the permissive temperature. hit rate 0.93% among 130,000. Potency, µM (series often up to 46.1 µM), for inactives: top-dose activity change, negative = cytotoxicity, actives largely listed as cytotoxic. H1299-p53A138V at 32C, ATP luminescence viability, 24 h;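 note: 0% = DMSO and -100% = full killing by reference compound; nearly all actives have a fitted effect of over 55% in size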
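ATP-content luminescence (ATPlite) read-out after 24 h compound exposure at 32C in H1299-p53A138V cells (600/well). Tested up to 46 uM. Normalized to DMSO (0%) and 100 uM tamoxifen (100% killing); Hill-fit AC50.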
p53ts 39C tox – cytotoxicity in p53ts cells at nonpermissive temperature; hit rate 1.5% among 130,000; H1299-p53A138V viability at 39C, ATP luminescence, 24 h; Potency, µM (doses to about 46.1 µM), for the others: at the top dose activity change, negative = cell killing, actives largely listed as cytotoxic; note: % is set by controls: 0 for no effect and ±100 for the full control effect; nearly all actives have a fitted effect of over 55% in size
Imprint erasure – genomic imprint erasure induction. mouse ES Peg3-LacZ reporter, beta-gal luminescence, 40 h. Potency, µM (titrated, usually from 60.7 µM), inactives show top-dose activity change, positive = activation, hits mostly activators. hit rate 0.02% among 110,000
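Each well holds 300 Peg3LacZ-Neo (maternal) female ES cells incubated 40 h at 37C, 5% CO2. LacZ is measured by BetaGlo luminescence, with AC50 and maximum efficacy derived from dose-response curves.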
IkB signaling – IkB pathway inhibition in ABC-DLBCL cells | ABC-DLBCL IkBa-CBG/CBR dual luciferase ratio, 4 h; response scale: scaled: untreated 0%, proteasome inhibitor 100% | Potency, µM (titrated, usually from 57.1 µM), inactives show top-dose IkBa stabilization activation | hit rate 0.04% among 110,000 | AID 445; active = well fitted curve in the direction sought with a large enough effect in the signal ratio, not every such curve was filed as active; inconclusive = small, poorly fitted or top-dose-only effect, or a change in a side signal; the % refers to the signal ratio;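 note: the direction sought is a rising ratio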
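In this assay, an IκBα–CBG68 fusion accumulates when IKK-driven degradation is blocked; native CBR normalizes for cell number. OCI-Ly3 cells were treated 4 h with compound and doxycycline, then green and red light read after Chroma-Glo addition.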
* = called active by the depositor; u = inconclusive; x = no result shown; ! = a repeat was not active; [ ] = another dose, or the depositor's remark. Unless noted, calls come from the whole dose curve; as a rule, active = well fitted curve in the direction sought with a large enough effect; inconclusive = small, poorly fitted or top-dose-only effect, or another doubt; inactive = no such curve, though single readings can be large; an effect the other way counts as inactive or inconclusive. Potency is the fitted concentration of half-maximal effect.

SMILES | p53ts 32C tox | p53ts 39C tox | Imprint erasure | IkB signaling
Nc1nc(Nc2ccccc2)nc2ccccc12 | 3.98µM* | 2.51µM* | -86.9% | u
COc1ccc(S(=O)(=O)N(CC(=O)Nc2ccccc2Cl)Cc2ccccc2)cc1 | 4.7% | -6.2% | -15.9%[10.9 µM] | u
CCCCOc1ccccc1CC1C(=O)Nc2ccc(Br)cc21 (stereo not given) | u | 12.6µM* | -19.7%[10.9 µM] | -3.2%
O=C(O)CCC(=O)c1cccc2ccccc12 | -8.7% | 4.2% | -2.9% | -2.7%
O=C(Nc1ccc(-c2nc3ccccc3o2)cc1)C1CCCO1 (stereo not given) | 15.8µM* | 10µM* | x | u
CC1CCc2nc(NC(=O)c3ccco3)sc2C1 (stereo not given) | 2.51µM* | 2.51µM* | -83.3% | u
Cc1ccc(C(=O)Nc2sc3c(c2C(=O)O)CCCCC3)o1 | 7.94µM* | 6.31µM* | -93.5% | u
COc1ccccc1NC(=O)Cn1c(=O)oc2cc(S(=O)(=O)NCc3ccccc3)ccc21 | 12.5% | -25.5% | -7.9%[10.9 µM] | u
CCOC(=O)c1nn(-c2ccc3c(c2)CCN3C(C)=O)cc1O | 5.01µM* | 3.98µM* | -64.2% | 0.1%
COc1ccc(-c2cc(C(=O)N/N=C/c3ccc(OC)c(OC)c3)[nH]n2)cc1 | -12.2% | -23.7% | x | x
Cc1cccc(Cc2c(C)nc3nc(SCC(=O)NC4CCCCC4)nn3c2C)c1 | 4.0% | -18.3% | -12.3%[10.9 µM] | u
Cc1cc(C)c(CSc2nnc(C)n3c2cc2occc23)c(C)c1 | -19.8% | 20µM* | -10.7%[10.9 µM] | -1.2%
c1ccc2c(c1)CCN(c1nc3cc4c(cc3s1)OCCO4)C2 | 1.58µM* | 2µM* | -81.3% | u
Fc1cccc2sc(Nc3nnc(-c4ccco4)o3)nc12 | u | u | -62.0% | u
COc1ccc(S(=O)(=O)Nc2cccc(-c3ccc(N4CCCCCC4)nn3)c2)cc1F | -27.8% | -26.1% | -5.2%[10.9 µM] | -0.2%
O=C(c1ccc(Cl)cc1)N1CCCCC(Sc2nnc(-c3ccc4c(c3)OCO4)o2)C1=O (stereo not given) | 7.94µM* | u | -78.0% | 0.6%
O=C(Nc1nnc(/N=C/c2ccco2)s1)c1ccc(F)cc1 | 10µM* | 12.6µM* | -39.8% | 1.4%
O=C(N/N=C/c1sc2ccccc2c1O)c1ccccc1 | x | 7.08µM* | x | x
O=C(/C=C/c1ccc2c(c1)OCO2)c1cccs1 | 15.8µM* | 20µM* | -45.7% | x
O=C(NCCO)c1ccc(-n2c(=O)c(=O)[nH]c3ccccc32)cc1 | 3.3% | -6.0% | x | x
Cc1cc(C(=O)Nc2nc3ccc(S(C)(=O)=O)cc3s2)c(C)o1 | u | -27.5% | -84.3% | 2.4%
COC(=O)CCC(=O)Oc1ccc(OC(=O)CCC(=O)OC)cc1 | -8.1% | 2.0% | 5.01µM* | -0.1%
CCCCC(=O)Oc1ccc2oc(-c3ccc(OC)cc3)cc(=O)c2c1 | u | 6.31µM* | -34.5%[10.9 µM] | u
O=C1c2ccccc2N(Cc2ccc(Cl)cc2)C2=NCCN12 | 7.7% | 6.6% | x | x
O=C(O)c1c(-c2nccc3ccccc23)[nH]c(-c2ccccc2)c1S(=O)(=O)O | 0.5%[9.22 µM] | 8.4%[9.22 µM] | -8.2%[10.9 µM] | 11.6%[11.4 µM]
SMILES | p53ts 32C tox | p53ts 39C tox | Imprint erasure | IkB signaling
C[C@H]1CC[C@H]2C(=O)N3[C@H](c4ccc(Br)cc4)[C@@H](C)CC[C@H]3C(=O)N2[C@@H]1c1ccc(Br)cc1 | 3.7%[9.22 µM] | -5.4%[9.22 µM] | x | x
CCOC(=O)c1cc(-c2ccc(C)cc2)n(CC(=O)Nc2ccc(OC)c(Cl)c2)c1C | u | 7.94µM* | -31.5%[10.9 µM] | -0.8%
O=c1cc(-c2ccccc2O)oc2c(O)c(O)ccc12 | -11.0% | -16.2% | 2.4% | 4.5%[11.4 µM]
CCC(C)NC(=O)c1nn(-c2ccc(C)cc2)c(=O)n(C)c1=O (stereo not given) | -0.7% | -6.3% | -5.2%[10.9 µM] | 0.8%
CC(C)c1ccc(-c2noc(SCC(=O)N3CCCCC3)n2)cc1 | 12.6µM* | 15.8µM* | -4.5%[10.9 µM] | u
CC1CCN(C(=O)CSc2c3c(nc4cc(Cl)ccc24)CCCC3)CC1 | -27.8% | 15.8µM* | 6.8%[10.9 µM] | u
COc1ccccc1OCCSc1nc2ccccc2n1CC(=O)N1CCOCC1 | 9.7% | 18.6% | -10.8%[10.9 µM] | 2.3%
COc1cc(OC)c(NC(=O)N2CCC(CN3CCOCC3)CC2)cc1Cl | -4.4% | x | x | x
O=S(=O)(c1ccc2c(c1)OCCO2)N1CCN(c2nc3ccccc3s2)CC1 | -8.3% | -11.0% | -5.8% | 4.2%
COc1cccc2sc(NC(=O)c3ccc4c(c3)OCCO4)nc12 | u | 5.01µM* | -15.8%[10.9 µM] | u
CCOc1ccc(-c2nc3cc(NC(=O)COc4cccc(C)c4)ccc3o2)cc1 | -8.3% | -4.6% | -21.3%[10.9 µM] | -1.5%
CCN(CC)c1ccc(NC(=O)Nc2cccc(C(C)=O)c2)cc1 | 12.6µM* | 12.6µM* | -11.5% | u
CC(C)(C)c1ccc(-c2nc(SCCOc3ccc(Cl)cc3)n3[nH]c(=O)cc3n2)cc1 | u | u | 4.4%[10.9 µM] | 16.1%
Nc1ncnc2c1nc(Cl)n2C1OC(CO)C(O)C1O (stereo not given) | u | u | -10.3% | x
O=C(CSc1c2c(nc3cc(Cl)ccc13)CCCC2)N1CCN(c2ccccc2)CC1 | u | 25.1µM* | -16.8%[10.9 µM] | u
CCS(=O)(=O)c1ncc(Cl)c(C(=O)N2CCN(c3cccc(Cl)c3)CC2)n1 | 12.6µM* | 2.51µM* | -37.5%[10.9 µM] | u
Cc1cc(=O)oc2c(OS(C)(=O)=O)c(OS(C)(=O)=O)ccc12 | 3.7%[9.22 µM] | 3.1%[9.22 µM] | 12.5%[10.9 µM] | -0.1%[11.4 µM]
Oc1ccc(Nc2nc(-c3ccc(Cl)cc3)nc3ccccc23)cc1 | u | 15.8µM* | 7.8%[10.9 µM] | u
O=C(O)c1ccc(Cl)c(S(=O)(=O)Nc2ccccc2F)c1 | -1.5% | -1.2% | x | x
O=C1C(=O)c2ccccc2C(O)=C1C(CCc1ccccc1)C1=C(O)c2ccccc2C(=O)C1=O | 7.9%[9.22 µM] | 8.0%[9.22 µM] | -2.7%[10.9 µM] | 10.9%[11.4 µM]
CC(C)[C@@H]1OC(=O)C=CC=CC=CC=CC=CC[C@@H](O)[C@H](C)[C@@H](O)C[C@H](O)C[C@H](O)C[C@H](O)C[C@H](O)C[C@H](O)C[C@H](O)C=C[C@@H]1C | x | x | x | 1.7%[11.4 µM]
CCCN(C(=O)c1cc2c(s1)-c1ccccc1OC2)c1ccccc1F | 17.5% | -11.0% | -18.5%[10.9 µM] | u
O=C(NCCN1CCCCC1)c1ccc(-n2c(=O)c(=O)[nH]c3ccccc32)cc1 | -0.7% | -3.4% | x | x
C[C@H](Cc1ccc(O)c(O)c1)[C@@H](C)Cc1ccc(O)c(O)c1 | u | 20µM* | 17.3% | 6.2%[11.4 µM]
Cc1ccc(Nc2nc3nonc3[nH]c2=O)cc1C | 12.6µM* | 10µM* | -52.7% | u
CC(CC(=O)O)(CC(=O)O)c1ccccc1 | 8.6%[9.22 µM] | 9.4%[9.22 µM] | -2.9%[10.9 µM] | 2.9%[11.4 µM]
CC(=O)c1ccc2c(c1)N(CCCN1CCC(CCO)CC1)c1ccccc1S2 | x | x | -8.6%[16.8 µM] | -2.5%[25.6 µM]
CS(=O)(=O)c1ccc(Sc2nc3ccccc3s2)c([N+](=O)[O-])c1 | x | 22.4µM* | x | x
